Experiment [1] is described as follows: antimalarial activity against Dd2 strain (AID 2302;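 active means growth inhibition above 50% at the single 2 µM test dose, taken to imply half-maximal potency below 2 µM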;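 further: 0% = DMSO untreated growth and 100% = chloroquine plus artemisinin killed control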). The note with it: P. falciparum Dd2 in RBCs, LDH growth readout, 72 h; at 2 µM; active compounds read high.
A short description of experiment [2]: human hepatoma cell viability loss – ATP luminescence, cytotoxicity control for P. falciparum antimalarial project, primary screen (AID 2303;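 active means inhibition above 50%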;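 further: 0% = DMSO wells and 100% = digitonin-killed cells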). The note with it: HepG2 viability, 24-48 h, at 10 µM, active compounds read high.
The target of experiment [3] is L-lactate dehydrogenase (Plasmodium falciparum (isolate CDC / Honduras)) (UniProt Q27743). As to the kind of experiment: PfLDH activity inhibition – cell lysate, 3D7 strain, counter-screen for P. falciparum growth inhibition project (AID 2304).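 Further: 0% = vehicle and 100% = reference inhibitor.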 Particulars: P. falciparum 3D7 crude extract, LDH APAD/NBT absorbance; at 2 µM; active compounds read high.
The nature of experiment [4]: inhibition of 3D7 malaria parasite growth – strain 3D7 (AID 2306).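 Further: 0% = DMSO wells and 100% = chloroquine plus artemisinin control wells.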 Particulars: P. falciparum 3D7 erythrocytic growth, LDH absorbance, 72 h; at 2 µM; active compounds read high.
The target of experiment [5] is Calcium-dependent protein kinase 1 (Plasmodium falciparum (isolate 3D7)) (UniProt P62344). Description: PfCDPK1 kinase inhibitors, biochemical, TCAMS library (AID 1159585; cut-off not given, nearly all actives have IC50 up to about 0.98 µM;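 further: inhibitors leave more ATP so luminescence rises with inhibition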). Particulars: recombinant PfCDPK1, Kinase-Glo ATP depletion luminescence.
Experiment [6] concerns the target Plasmodium falciparum protein kinase 6 (PK6, PF3D7_1337100) (UniProt Q8IDW1). Description: PfPK6 kinase inhibitors, biochemical, TCAMS library (AID 1159586). Particulars: recombinant PfPK6, Kinase-Glo ATP depletion luminescence.
Experiment [7] deals with Protein kinase 7 (PK7), Plasmodium falciparum 3D7 (PF3D7_0213400) (UniProt Q7YTF7). Description: inhibition of Plasmodium PK7 catalytic activity – biochemical, TCAMS antimalarial set, Kinase-Glo luminescence (AID 1159587). The note with it: recombinant PfPK7, Kinase-Glo ATP depletion luminescence.
In experiment [8] the target is Calcium-dependent protein kinase 4 (Plasmodium falciparum (isolate 3D7)) (UniProt Q8IBS5). Description: PfCDPK4 kinase inhibitors, biochemical, TCAMS library (AID 1159588; cut-off not given, nearly all actives have IC50 up to about 0.91 µM). The note with it: recombinant PfCDPK4, Kinase-Glo ATP depletion luminescence.

Structures are written as SMILES. A number with no mark means an inactive call. For some of these results: Results with a measured potency or affinity are listed apart. Calls of active or inactive are those of the source. Unless noted, how the calls were made is not given here.

This note sets out measurements from PubChem BioAssay.

Sequence of Calcium-dependent protein kinase 4 (Plasmodium falciparum (isolate 3D7)) (Q8IBS5 whole entry, looked up): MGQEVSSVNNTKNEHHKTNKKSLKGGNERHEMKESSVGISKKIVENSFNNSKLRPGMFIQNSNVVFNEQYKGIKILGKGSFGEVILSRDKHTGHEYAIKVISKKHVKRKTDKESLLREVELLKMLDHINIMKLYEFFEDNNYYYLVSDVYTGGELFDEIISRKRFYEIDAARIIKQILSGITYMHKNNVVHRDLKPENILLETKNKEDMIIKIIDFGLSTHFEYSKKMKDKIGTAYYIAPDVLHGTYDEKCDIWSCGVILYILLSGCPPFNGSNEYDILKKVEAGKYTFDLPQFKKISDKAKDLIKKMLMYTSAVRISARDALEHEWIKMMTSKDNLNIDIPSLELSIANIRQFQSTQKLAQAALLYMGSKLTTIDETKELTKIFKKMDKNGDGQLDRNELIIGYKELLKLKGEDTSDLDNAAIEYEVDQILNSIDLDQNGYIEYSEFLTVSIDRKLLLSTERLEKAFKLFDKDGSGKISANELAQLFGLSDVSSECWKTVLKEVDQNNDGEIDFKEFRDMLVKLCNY
Sequence of Calcium-dependent protein kinase 1 (Plasmodium falciparum (isolate 3D7)) (P62344 whole entry, looked up): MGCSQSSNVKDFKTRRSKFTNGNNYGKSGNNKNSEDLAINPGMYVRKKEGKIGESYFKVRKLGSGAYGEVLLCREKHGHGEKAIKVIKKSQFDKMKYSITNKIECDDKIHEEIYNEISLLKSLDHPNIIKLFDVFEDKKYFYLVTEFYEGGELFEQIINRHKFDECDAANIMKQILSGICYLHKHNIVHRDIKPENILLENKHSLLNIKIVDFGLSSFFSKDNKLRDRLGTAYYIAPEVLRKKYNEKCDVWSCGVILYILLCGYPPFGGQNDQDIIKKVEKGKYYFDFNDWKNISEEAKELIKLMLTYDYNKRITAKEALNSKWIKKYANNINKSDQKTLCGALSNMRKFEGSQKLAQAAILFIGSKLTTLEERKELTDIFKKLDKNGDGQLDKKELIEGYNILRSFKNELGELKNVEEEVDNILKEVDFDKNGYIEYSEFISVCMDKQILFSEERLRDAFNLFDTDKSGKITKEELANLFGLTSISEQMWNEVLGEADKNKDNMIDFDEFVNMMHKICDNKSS
Sequence of Plasmodium falciparum protein kinase 6 (PK6, PF3D7_1337100) (Q8IDW1 1-305): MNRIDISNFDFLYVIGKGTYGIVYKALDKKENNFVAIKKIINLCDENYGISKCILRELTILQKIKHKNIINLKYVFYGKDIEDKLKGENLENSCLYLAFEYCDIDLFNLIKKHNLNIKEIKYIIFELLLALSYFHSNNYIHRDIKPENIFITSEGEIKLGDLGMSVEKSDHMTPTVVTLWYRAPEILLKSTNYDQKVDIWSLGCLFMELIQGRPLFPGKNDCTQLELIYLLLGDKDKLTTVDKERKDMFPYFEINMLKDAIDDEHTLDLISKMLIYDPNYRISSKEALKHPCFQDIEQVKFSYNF
Sequence of L-lactate dehydrogenase (Plasmodium falciparum (isolate CDC / Honduras)) (Q27743 whole entry, looked up): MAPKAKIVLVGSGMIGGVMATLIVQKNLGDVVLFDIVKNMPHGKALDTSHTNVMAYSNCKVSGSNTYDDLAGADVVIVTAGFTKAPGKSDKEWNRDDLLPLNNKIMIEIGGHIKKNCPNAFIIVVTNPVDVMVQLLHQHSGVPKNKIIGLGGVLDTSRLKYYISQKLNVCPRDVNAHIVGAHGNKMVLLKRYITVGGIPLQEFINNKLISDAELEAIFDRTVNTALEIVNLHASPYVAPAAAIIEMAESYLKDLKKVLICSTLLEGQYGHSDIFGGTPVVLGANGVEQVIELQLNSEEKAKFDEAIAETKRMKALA
Sequence of Protein kinase 7 (PK7), Plasmodium falciparum 3D7 (PF3D7_0213400) (Q7YTF7 1-343): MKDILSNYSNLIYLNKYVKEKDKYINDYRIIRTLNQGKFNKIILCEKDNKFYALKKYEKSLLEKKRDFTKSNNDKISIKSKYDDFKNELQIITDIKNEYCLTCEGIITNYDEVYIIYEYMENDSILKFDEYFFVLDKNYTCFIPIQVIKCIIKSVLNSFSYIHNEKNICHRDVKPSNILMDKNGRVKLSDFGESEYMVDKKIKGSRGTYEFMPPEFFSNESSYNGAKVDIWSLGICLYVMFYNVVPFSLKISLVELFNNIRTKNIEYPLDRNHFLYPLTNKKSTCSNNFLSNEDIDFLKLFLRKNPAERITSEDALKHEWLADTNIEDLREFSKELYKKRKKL

For `N#Cc1cc(C(=O)Nc2ccccc2)c(N)nc1SCC(=O)NC(c1ccccc1)c1cccs1` (stereo not given), the values for the growth inhibition in experiment [1] and in experiment [4] were 100% (active) and 98% (active), respectively. In addition, the inhibition in experiment [2] was 34%; in experiment [3], -1%. The result in experiment [5], in experiment [6], in experiment [7] and in experiment [8] was inactive.

With `O=C(Nc1cccc(CN2CCCN(Cc3ccc4c(c3)OCO4)CC2)c1)c1ccc2ccccc2c1`, the growth inhibition was 14% in experiment [1] and 86% (active) in experiment [4]. Further, the inhibition in experiment [2] is 7%; in experiment [3], -2%. For the same molecule, the outcome in experiment [5], in experiment [6], in experiment [7] and in experiment [8] was inactive.

Take `C[C@H](NC(=O)c1c(CN2CCC(NC(=O)CC(C)(C)C)CC2)c(-c2cccs2)nc2ccccc12)C1CCCCC1`: the values for the growth inhibition in experiment [1] and in experiment [4] were 70% (active) and 91% (active), respectively. Further, the inhibition in experiment [2] and in experiment [3] was -3% in each case. In addition, the outcome in experiment [5], in experiment [6], in experiment [7] and in experiment [8] was inactive.

On to `O=C(/C=C/c1ccccc1O)N1CCC(CCN2CCC(c3c[nH]c4ccccc34)CC2)CC1`, for which the growth inhibition in experiment [1] was 15%; in experiment [4] it was 100% (active). Also, the inhibition is 46% in experiment [2] and -1% in experiment [3]. The result in experiment [5], in experiment [6], in experiment [7] and in experiment [8] was inactive.

Consider `C=CCn1c(=N)n(CC(O)c2ccc(Cl)c(Cl)c2)c2ccccc21` (stereo not given), for which the growth inhibition in experiment [1] was 80% (active); in experiment [4] it was 91% (active). For the same molecule, the inhibition is 15% in experiment [2] and 1% in experiment [3]. The outcome in experiment [5], in experiment [6], in experiment [7] and in experiment [8] was inactive.

Regarding `N#Cc1ccc(N(CCOc2ccc(Cl)cc2)Cc2ccccc2C(F)(F)F)cc1C(F)(F)F`, the growth inhibition in experiment [1] is 64% (active); in experiment [4], 91% (active). Also, the inhibition in experiment [2] is 3%; in experiment [3], 2%. Moreover, the outcome in experiment [5], in experiment [6], in experiment [7] and in experiment [8] was inactive.

Consider `O=C(Nc1ccc(-c2ccc(-c3nc4ccc(C(F)(F)F)cc4[nH]3)s2)cc1)c1cnc[nH]1`, for which the growth inhibition in experiment [1] is 61% (active); in experiment [4], 92% (active). Further, the inhibition in experiment [2] is 66% (active); in experiment [3], 5%. The outcome in experiment [5], in experiment [6], in experiment [7] and in experiment [8] was inactive.

Regarding `COc1ccc(Cl)cc1C(=O)Nc1ccc(-c2nc3ccccc3[nH]2)cc1`, the growth inhibition in experiment [1] is 39%; in experiment [4] it was 92% (active). Further, the results for the inhibition in experiment [2] and in experiment [3] were 42% and -7%, respectively. Also, the result in experiment [5], in experiment [6], in experiment [7] and in experiment [8] was inactive.

Take `CCCN(CCC)S(=O)(=O)c1ccc(C(=O)Nc2nc3ccc(-c4cc(=O)[nH]c(Nc5ccccc5Cl)n4)cc3[nH]2)cc1`: the results for the growth inhibition in experiment [1] and in experiment [4] were 98% (active) and 100% (active), respectively. Besides, the results for the inhibition in experiment [2] and in experiment [3] were 1% and -4%, respectively. For the same molecule, the result in experiment [5], in experiment [6], in experiment [7] and in experiment [8] was inactive.

As to `Cc1cc(N(CCN2CCCCC2)CCN2CCCCC2)nc(Nc2ccc(Cl)cc2)n1`, the results for the growth inhibition in experiment [1] and in experiment [4] were 79% (active) and 101% (active), respectively. Moreover, the inhibition in experiment [2] was 19%; in experiment [3] it was -4%. Further, the result in experiment [5], in experiment [6], in experiment [7] and in experiment [8] was inactive.

Consider `NC1CCN(CCNCc2cccc(-c3ccc(-c4nc5ccc(C(F)(F)F)cc5[nH]4)cc3)c2)C1` (stereo not given), for which the values for the growth inhibition in experiment [1] and in experiment [4] were 75% (active) and 98% (active), respectively. Also, the inhibition is 19% in experiment [2] and 1% in experiment [3]. The result in experiment [5], in experiment [6], in experiment [7] and in experiment [8] was inactive.

Consider `CCOc1ccc(-c2n[nH]c(C(F)(F)F)c2-c2ccccc2OC)c(O)c1`, for which the growth inhibition in experiment [1] was 12%; in experiment [4], 86% (active). The inhibition in experiment [2] was 22%; in experiment [3] it was -5%. Besides, the result in experiment [5], in experiment [6], in experiment [7] and in experiment [8] was inactive.

As for `CC(C)c1ccc(N(CC(=O)N/N=C/c2ccc(C(F)(F)F)cc2)S(=O)(=O)c2ccc(C(F)(F)F)cc2)cc1`, the growth inhibition in experiment [1] is 44%; in experiment [4], 91% (active). The inhibition in experiment [2] was 2%; in experiment [3], 3%. The result in experiment [5], in experiment [6], in experiment [7] and in experiment [8] was inactive.

`FC(F)(F)c1ccc2nc(-c3cccc(-c4cccc(CNCc5cnn(-c6ccccc6)n5)c4)c3)[nH]c2c1`: the growth inhibition in experiment [1] is 28%; in experiment [4], 100% (active). The inhibition in experiment [2] is 6%; in experiment [3], -5%. Also, the result in experiment [5], in experiment [6], in experiment [7] and in experiment [8] was inactive.

On to `Cn1cncc1C(=O)Nc1ccc(-c2ccc(-c3nc4ccc(C(F)(F)F)cc4[nH]3)cc2)cc1`, for which the growth inhibition is 33% in experiment [1] and 102% (active) in experiment [4]. For the same molecule, the inhibition in experiment [2] was 24%; in experiment [3], 5%. For the same molecule, the outcome in experiment [5], in experiment [6], in experiment [7] and in experiment [8] was inactive.

`CC(=O)N1N=C(c2ccc(F)cc2)Sc2c1nc(C1CCCCC1)n2C(C)=O`: the results for the growth inhibition in experiment [1] and in experiment [4] were 9% and 92% (active), respectively. Also, the inhibition in experiment [2] and in experiment [3] was 4% throughout. Besides, the outcome in experiment [5], in experiment [6], in experiment [7] and in experiment [8] was inactive.

Take `CCCc1cc(Cc2cnc(N)nc2N)cc(CCC)c1OCCCCC(=O)OC`: the growth inhibition in experiment [1] is -5%; in experiment [4] it was 94% (active). The values for the inhibition in experiment [2] and in experiment [3] were -7% and -5%, respectively. The result in experiment [5], in experiment [6], in experiment [7] and in experiment [8] was inactive.

On to `c1cc(CN2CCCCC2)cc(-c2ccc(-c3nc4ccccc4[nH]3)s2)c1`, for which the growth inhibition is 100% (active) in experiment [1] and 101% (active) in experiment [4]. Besides, the inhibition in experiment [2] is 11%; in experiment [3], 2%. The outcome in experiment [5], in experiment [6], in experiment [7] and in experiment [8] was inactive.

For the molecule `O=C(Nc1cccc(-c2nn3ncccc3c2-c2ccnc(Nc3cccc(C(F)(F)F)c3)n2)c1)c1c(F)cccc1F`, the growth inhibition is 68% (active) in experiment [1] and 97% (active) in experiment [4]. For the same molecule, the inhibition in experiment [2] was 49%; in experiment [3], -2%. Moreover, the outcome in experiment [5], in experiment [6], in experiment [7] and in experiment [8] was inactive.

Turning to `O=C(c1ccccc1[N+](=O)[O-])N(Cc1ccccc1)c1ccccn1`, the growth inhibition in experiment [1] was -2%; in experiment [4], 91% (active). The results for the inhibition in experiment [2] and in experiment [3] were 0% and -1%, respectively. For the same molecule, the outcome in experiment [5], in experiment [6], in experiment [7] and in experiment [8] was inactive.
